Screens: PubChem BioAssay, National Center for Advancing Translational Sciences (NCATS)
TDP1 cell CPT: qHTS for Inhibitors of human tyrosyl-DNA phosphodiesterase 1 (TDP1): qHTS in cells in presence of CPT; chicken DT40 Tdp1-/-;hTDP1 cells + 20 nM CPT, ATP luminescence, 48 h; Potency, µM (top dose mostly 46.2 µM), for the others: top-dose activity change, negative = growth inhibition, actives largely listed as inhibitors; actives 12% (n = 420,000); AID 686979, 2013; further: potency means the concentration at half of the fitted maximal effect; on the % scale 0 is the no-effect control and ±100 the full control effect; nearly all actives have a fitted effect of over 55% in size
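Chicken DT40 Tdp1-/- cells stably complemented with human TDP1 were seeded at 400 cells/well in medium containing 20 nM camptothecin, exposed to pin-transferred compounds, and grown at 37 °C for at least 48 hr. Viability was read as ATP luminescence.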
D3 antag: qHTS of D3 Dopamine Receptor Antagonist: qHTS. D3R cells, DiscoveRx beta-arrestin luminescence, antagonist mode; hits give low values. max response, negative = inhibition, %. actives 2.5% (n = 360,000); in the data active means max response below about -50%; inconclusive means no clear call, values can overlap the other calls; further: on the % scale 0 is the no-effect control and ±100 the full control effect
Target sequence (P35462 whole entry, looked up): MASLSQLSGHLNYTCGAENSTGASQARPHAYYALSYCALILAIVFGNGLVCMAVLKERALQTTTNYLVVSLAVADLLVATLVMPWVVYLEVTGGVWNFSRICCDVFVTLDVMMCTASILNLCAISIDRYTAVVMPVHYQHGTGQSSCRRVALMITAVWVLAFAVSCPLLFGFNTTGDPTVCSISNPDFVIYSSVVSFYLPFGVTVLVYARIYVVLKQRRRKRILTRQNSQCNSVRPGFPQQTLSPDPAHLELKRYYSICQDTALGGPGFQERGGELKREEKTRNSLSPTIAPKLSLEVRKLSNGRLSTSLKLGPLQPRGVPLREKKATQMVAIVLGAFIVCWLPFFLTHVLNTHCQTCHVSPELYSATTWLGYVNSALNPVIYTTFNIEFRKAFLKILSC
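Cells plated overnight at 1500 cells/well, then exposed to library compounds with dopamine controls for 90 minutes at 37 degrees C. DiscoveRx reagent added for 30–60 minutes at room temperature; luminescence read, quantitative HTS format.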
IL-1B inflam inh: qHTS for Inhibitors of Inflammasome Signaling: IL-1-beta AlphaLISA Primary Screen | activity change, % at 57.5 µM | THP-1 LPS/ATP IL-1B secretion, AlphaLISA, 16 h; hits give low values | actives 4.7% (n = 360,000); in the data active means activity change below about -50%; inconclusive means mostly about -30% to -49%; further: on the % scale 0 is the no-effect control and ±100 the full control effect
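THP-1 cells pretreated 1 hr with compounds (up to 57.5 uM final), then stimulated with LPS (250 ng/mL final) plus ATP (1.25 mM final); secreted IL-1B measured by AlphaLISA after 16 hr, decreased signal indicating inhibition.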
ClpP mod: qHTS Assay for Activators of ClpP | purified B. subtilis ClpP, FRET peptide cleavage, 20 min | actives 1.9% (n = 340,000) | Potency, µM (series often up to 57.5 µM), without a hit: at the top dose activity change, negative = active; active means well fitted falling curve with a large enough effect; inconclusive means small, poorly fitted or top-dose-only effect; inactive means no such curve, though single readings can be large or run the other way; further: potency means the concentration at half of the fitted maximal effect; the source files actives as falling curves though it sought activators and does not explain the sign; nearly all actives have a fitted effect of over 65% in size
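Buffer: 100 mM Tris/HCl pH8, 100 mM KCl, 0.05% low protease BSA, 2.5% glycerol, 0.01% Tween-20. ClpP 10 microg/mL final; 20 min RT; delta FRET normalized to ADEP and DMSO controls.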
DRD3 agonist: qHTS of D3 Dopamine Receptor Agonist: qHTS | max activation, % | D(3) dopamine receptor (Homo sapiens), P35462 | actives 0.58% (n = 410,000) | AID 652048, 2013 | D3R DiscoveRx beta-arrestin cells, luminescence, 90 min; in the data active means max activation above about 30%; further: 0% is about no effect
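Agonist mode: compounds and dopamine controls were applied to plated cells for 90 min at 37 degrees C after an overnight attachment at 1500 cells/well. Luminescent read-out followed 30 - 60 minutes at room temperature with DiscoveRx detection reagent.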
TDP1 cell noCPT: qHTS for Inhibitors of human tyrosyl-DNA phosphodiesterase 1 (TDP1): qHTS in cells in absence of CPT | DT40 Tdp1-/- hTDP1 cells, no CPT, ATP luminescence, 48 h | Potency, µM (titrated, usually from 46.2 µM), for inactives: at the top dose activity change, negative = growth inhibition, usual class: inhibitors | actives 15% (n = 420,000) | AID 686978, 2013; further: potency means the concentration at half of the fitted maximal effect; on the % scale 0 is the no-effect control and ±100 the full control effect; nearly all actives have a fitted effect of over 55% in size
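DT40 Tdp1-/-;hTDP1 cells, no CPT (DMSO vehicle only), 400 cells/well; compounds pin-transferred; ≥48 hr, 37 °C; CellTiter-Glo 30 min RT dark, luminescence read.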
* hit, by the source's call; u = inconclusive; x = no result shown. Most compounds without a hit are left out; they make up all but 21% or so of the library. Unless noted, the call rests on the fitted dose curve; in most records, active means well fitted inhibition curve with a large enough effect; inconclusive means small, poorly fitted or top-dose-only effect; inactive means flat fitted curve, though single readings scatter.

SMILES	TDP1 cell CPT	D3 antag	IL-1B inflam inh	ClpP mod	DRD3 agonist	TDP1 cell noCPT
O=C(NCc1ccc2c(c1)OCO2)c1ccc2c(c1)C(=O)N(Cc1cccnc1)C2=O	-1%	-6	23	18µM*	7	-7%
COc1ccc(C(O)c2nc(-c3ccc(OC)c(OC)c3)cs2)cc1 (centres undefined)	13µM*	12	-2	-1%	-5	18µM*
O=C(NCCN1CCN(c2ccccc2F)CC1)c1cccn2c(=O)c3ccccc3nc12	u	-50*	8	-3%	-17	16µM*
Cc1ccccc1OCC(O)CN1CCN(CC(O)COc2ccccc2C)CC1 (centres undefined)	u	-57*	-12	1%	-18	u
CCOC(=O)N1CCN(C(=O)c2cn(CC)c3ccc(S(=O)(=O)N4CC(C)CC(C)C4)cc3c2=O)CC1 (centres undefined)	-9%	-22	-7	-1%	3	-1%
C[C@H](c1ccccc1)N1C[C@@H](COCc2ccccc2)Oc2cc(N3CCC[C@@H]3CO)ccc2S1(=O)=O	u	16	-22	-24%	-1	21µM*
CC(C)(C)NC(=S)NNC(=O)c1cccc(Br)c1	5.8µM*	1	10	6%	4	6.5µM*
COc1cccc(NC(=O)N2CCc3nc(Nc4cc(Cl)cc(Cl)c4)ncc3C2)c1	u	-9	-54*	-9%	12	23µM*
CCOc1cccc(NC(=O)c2ccc(S(=O)(=O)N(C)C)cc2)c1	u	3	-8	1%	-8	u
COc1ccc(Cl)cc1NC(=O)CSc1nc(-c2ccccc2)c2ccccc2n1	7.3µM*	x	x	-6%	-2	21µM*
Cc1nn(CC(C)C)c(Cl)c1C(=O)N(c1ccc(Cl)cc1F)S(C)(=O)=O	-6%	u	u	x	-3	u
O=C(NOC(=O)c1ccccc1)c1ccccc1	u	26	3	x	10	23µM*
CCOc1ccc(C(=O)CSc2nc3cc(C(=O)NC4CCCC4)ccc3c(=O)n2CC2CCCO2)cc1 (centres undefined)	0%	x	x	-2%	2	1%
CCCCNC(=O)c1ccc(CS(=O)(=O)c2ccc(OC)cc2)o1	u	19	-18	-1%	-3	-25%
Cc1ccc(OC(C)C(=O)NCC2(N3CCOCC3)CCCCC2)cc1C (centres undefined)	u	x	x	-1%	-27	u
Cc1ccc(CNC(=O)C2c3ccccc3C(=O)N(C)C2c2c[nH]c3ccccc23)o1 (centres undefined)	21µM*	-6	-5	0%	5	15µM*
O=C1CC2CC1C(C(=O)O)C2C(=O)O (centres undefined)	4%	4	7	-2%	6	5%
CC1(C)CN=c2s/c(=C\c3ccc(Cl)cc3)c(=O)n2C1	12µM*	-10	-86*	x	-4	18µM*
N#Cc1ccc(OCC(=O)Nc2ccc(N3CCCC3)cc2)cc1	u	-5	-5	-6%	-2	12µM*
Cc1ccc(S(=O)(=O)N[C@H](C(=O)N2CCC(C(=O)N[C@@H](CC(=O)O)C(=O)O)CC2)C(C)C)cc1	-7%	17	3	1%	23	-5%
CN(C)CCCNC(=O)C[C@H]1C[C@H](C(=O)N2CCOCC2)[C@@]2(CCC3CCCC3)c3[nH]c4cc(-c5ccco5)ccc4c3CCN2C1=O	23µM*	-7	0	4%	-8	u
Cc1ccc(Sc2c(C)nn(C(=O)c3ccc(Br)cc3)c2C)cc1	3%	x	x	-17%	0	-15%
COc1ccccc1N(CN1CCCC1=O)C(=O)c1c(F)cccc1Cl	21µM*	-21	11	-2%	6	10µM*
Cc1cccc(NC(=O)Cn2c(=O)n(Cc3ccco3)c(=N)c3c4c(sc32)COC(C)(C)C4)c1	u	-13	-25	-15%	-1	u
COc1ccccc1CNCC(=O)Nc1ccc(N(C)C)cc1	u	-2	8	0%	-7	u
